Targets include PITX2 (Homo sapiens, UniProt Q99697 72-157); HOXB6 (Homo sapiens, UniProt P17509 132-218, K202E); ALX3 (Homo sapiens, UniProt O95076 139-225, N203S).
What all share (experiment): PBM; 200 nM protein, PBS
Holding throughout (settings): dsDNA, one strand shown

Test [1] addresses HOXB9 (Homo sapiens, UniProt P17482 171-250, T197M).
The target in test [2] is HOXB9 (Homo sapiens, UniProt P17482 171-250).
In test [3] the target is HOXB9 (Homo sapiens, UniProt P17482 171-250, R186Q).
In test [4] the target is HOXD13 (Homo sapiens, UniProt P35453 263-343, T313R).
HOXD13 (Homo sapiens, UniProt P35453 263-343, T313R), sequence (P35453 263-343 T313R): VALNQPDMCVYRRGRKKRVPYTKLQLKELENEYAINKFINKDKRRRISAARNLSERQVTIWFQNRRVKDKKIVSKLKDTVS
Test [5] deals with HOXA2 (Homo sapiens, UniProt O43364 129-215, R185T).
HOXA2 (Homo sapiens, UniProt O43364 129-215, R185T), sequence (O43364 129-215 R185T): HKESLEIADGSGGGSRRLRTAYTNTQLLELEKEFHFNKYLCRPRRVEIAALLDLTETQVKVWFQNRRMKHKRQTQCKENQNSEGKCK
The target of test [6] is HOXA2 (Homo sapiens, UniProt O43364 129-215, R185K).
HOXA2 (Homo sapiens, UniProt O43364 129-215, R185K), sequence (O43364 129-215 R185K): as the sequence (O43364 129-215 R185T) above, with T57K counted along it
Test [7] has as its target HOXA2 (Homo sapiens, UniProt O43364 129-215, Y150S).
Test [8] addresses HOXA2 (Homo sapiens, UniProt O43364 129-215).
Test [9] deals with MSX2 (Homo sapiens, UniProt P35548 130-214, R199I).
MSX2 (Homo sapiens, UniProt P35548 130-214, R199I), sequence (P35548 130-214 R199I): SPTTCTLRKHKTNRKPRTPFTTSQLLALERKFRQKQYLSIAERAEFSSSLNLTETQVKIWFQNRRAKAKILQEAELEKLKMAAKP
For test [10], the target named is HOXD13 (Homo sapiens, UniProt P35453 263-343).
HOXD13 (Homo sapiens, UniProt P35453 263-343), sequence (P35453 263-343): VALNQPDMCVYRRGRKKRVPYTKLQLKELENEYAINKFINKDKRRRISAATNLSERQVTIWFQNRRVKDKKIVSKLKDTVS
The target in test [11] is MSX2 (Homo sapiens, UniProt P35548 130-214).
MSX2 (Homo sapiens, UniProt P35548 130-214), sequence (P35548 130-214): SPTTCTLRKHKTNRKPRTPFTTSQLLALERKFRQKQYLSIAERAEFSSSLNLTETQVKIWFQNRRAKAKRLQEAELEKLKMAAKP
For test [12], the target named is PROP1 (Homo sapiens, UniProt O75360 56-141).
PROP1 (Homo sapiens, UniProt O75360 56-141), sequence (O75360 56-141): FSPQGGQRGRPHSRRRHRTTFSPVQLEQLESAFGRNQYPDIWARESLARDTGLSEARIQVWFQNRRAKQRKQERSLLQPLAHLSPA
Test [13] addresses PROP1 (Homo sapiens, UniProt O75360 56-141, R99H).
For test [14], the target named is HOXD13 (Homo sapiens, UniProt P35453 263-343, T313A).
HOXD13 (Homo sapiens, UniProt P35453 263-343, T313A), sequence (P35453 263-343 T313A): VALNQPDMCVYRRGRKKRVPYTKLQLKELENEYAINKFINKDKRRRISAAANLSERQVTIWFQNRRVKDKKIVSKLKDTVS
In test [15] the target is PROP1 (Homo sapiens, UniProt O75360 56-141, F88S).
PROP1 (Homo sapiens, UniProt O75360 56-141, F88S), sequence (O75360 56-141 F88S): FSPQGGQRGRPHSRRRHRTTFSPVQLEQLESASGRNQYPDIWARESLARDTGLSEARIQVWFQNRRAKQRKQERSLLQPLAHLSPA
The target in test [16] is MSX2 (Homo sapiens, UniProt P35548 130-214, F161Y).
MSX2 (Homo sapiens, UniProt P35548 130-214, F161Y), sequence (P35548 130-214 F161Y): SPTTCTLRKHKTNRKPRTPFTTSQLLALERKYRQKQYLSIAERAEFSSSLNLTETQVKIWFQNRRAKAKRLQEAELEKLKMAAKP
The target in test [17] is VAX1 (Homo sapiens, UniProt Q5SQQ9 86-172).
VAX1 (Homo sapiens, UniProt Q5SQQ9 86-172), sequence (Q5SQQ9 86-172): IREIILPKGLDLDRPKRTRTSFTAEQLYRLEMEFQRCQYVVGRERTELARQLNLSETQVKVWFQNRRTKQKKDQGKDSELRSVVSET
Test [18] deals with VAX1 (Homo sapiens, UniProt Q5SQQ9 86-172, T142I).
VAX1 (Homo sapiens, UniProt Q5SQQ9 86-172, T142I), sequence (Q5SQQ9 86-172 T142I): as the sequence (Q5SQQ9 86-172) above, with T57I counted along it
Test [19] deals with VAX1 (Homo sapiens, UniProt Q5SQQ9 86-172, K157R).
VAX1 (Homo sapiens, UniProt Q5SQQ9 86-172, K157R), sequence (Q5SQQ9 86-172 K157R): as the sequence (Q5SQQ9 86-172) above, with K72R counted along it
For test [20], the target named is ALX1 (Homo sapiens, UniProt Q15699 118-204, L144V).
ALX1 (Homo sapiens, UniProt Q15699 118-204, L144V), sequence (Q15699 118-204 L144V): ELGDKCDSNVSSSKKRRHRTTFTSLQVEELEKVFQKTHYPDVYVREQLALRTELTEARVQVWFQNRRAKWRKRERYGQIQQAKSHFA
Test [21] has as its target ALX1 (Homo sapiens, UniProt Q15699 118-204, L144R).
Test [22] concerns the target ALX1 (Homo sapiens, UniProt Q15699 118-204).

HOXA2 (Homo sapiens, UniProt O43364 129-215), sequence (O43364 129-215): as the sequence (O43364 129-215 R185T) above, with T57R counted along it
HOXB9 (Homo sapiens, UniProt P17482 171-250, R186Q), sequence (P17482 171-250 R186Q): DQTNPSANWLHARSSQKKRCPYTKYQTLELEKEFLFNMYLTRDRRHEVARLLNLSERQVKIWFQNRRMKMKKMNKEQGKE
HOXB9 (Homo sapiens, UniProt P17482 171-250, T197M), sequence (P17482 171-250 T197M): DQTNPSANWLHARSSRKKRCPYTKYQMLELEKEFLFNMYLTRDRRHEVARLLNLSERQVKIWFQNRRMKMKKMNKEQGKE
HOXA2 (Homo sapiens, UniProt O43364 129-215, Y150S), sequence (O43364 129-215 Y150S): as the sequence (O43364 129-215 R185T) above, with Y22S, T57R counted along it
HOXB9 (Homo sapiens, UniProt P17482 171-250), sequence (P17482 171-250): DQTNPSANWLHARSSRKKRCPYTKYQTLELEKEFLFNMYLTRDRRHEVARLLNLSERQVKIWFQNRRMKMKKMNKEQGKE
ALX1 (Homo sapiens, UniProt Q15699 118-204), sequence (Q15699 118-204): as the sequence (Q15699 118-204 L144V) above, with V27L counted along it
ALX1 (Homo sapiens, UniProt Q15699 118-204, L144R), sequence (Q15699 118-204 L144R): as the sequence (Q15699 118-204 L144V) above, with V27R counted along it
HOXB6, sequence (P17509 132-218 K202E): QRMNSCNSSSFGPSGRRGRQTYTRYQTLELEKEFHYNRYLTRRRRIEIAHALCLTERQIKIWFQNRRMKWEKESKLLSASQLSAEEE
PROP1 (Homo sapiens, UniProt O75360 56-141, R99H), sequence (O75360 56-141 R99H): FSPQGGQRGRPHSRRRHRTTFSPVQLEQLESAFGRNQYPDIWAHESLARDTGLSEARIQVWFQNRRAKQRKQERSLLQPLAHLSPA
ALX3, sequence (O95076 139-225 N203S): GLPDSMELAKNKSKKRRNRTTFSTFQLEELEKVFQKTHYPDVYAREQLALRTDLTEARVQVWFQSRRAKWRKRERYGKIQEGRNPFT

Regarding GCCACTCC, the binding signal with HOXB9 [1] is 8.73 upbm affinity estimate (log intensity, higher = more binding, comparable within an allelic series); with HOXB9 [2] it was 8.79 upbm affinity estimate (log intensity, higher = more binding, comparable within an allelic series); with HOXB9 [3], 8.8 upbm affinity estimate (log intensity, higher = more binding, comparable within an allelic series).
For the sequence CTTGGCGC, the binding signal with HOXB9 [1] was 8.47 upbm affinity estimate (log intensity, higher = more binding, comparable within an allelic series); with HOXB9 [2], 8.24 upbm affinity estimate (log intensity, higher = more binding, comparable within an allelic series); in the test with PITX2, 7.94 upbm affinity estimate (log intensity, higher = more binding, comparable within an allelic series); with HOXB9 [3], 8.21 upbm affinity estimate (log intensity, higher = more binding, comparable within an allelic series).
In the case of TATAAATA, the binding signal in the test with HOXB9 [1] was 9.81 upbm affinity estimate (log intensity, higher = more binding, comparable within an allelic series); with HOXB9 [2], 11.2 upbm affinity estimate (log intensity, higher = more binding, comparable within an allelic series); with HOXD13 [4] it was 10.8 upbm affinity estimate (log intensity, higher = more binding, comparable within an allelic series); in the test with HOXB9 [3] it was 10.8 upbm affinity estimate (log intensity, higher = more binding, comparable within an allelic series).
With GAACCGGC, the binding signal with HOXB9 [1] was 8.52 upbm affinity estimate (log intensity, higher = more binding, comparable within an allelic series); with HOXA2 [5], 7.08 upbm affinity estimate (log intensity, higher = more binding, comparable within an allelic series); with HOXB9 [2] it was 8.43 upbm affinity estimate (log intensity, higher = more binding, comparable within an allelic series); with HOXA2 [6], 10.2 upbm affinity estimate (log intensity, higher = more binding, comparable within an allelic series); with HOXB9 [3] it was 8.48 upbm affinity estimate (log intensity, higher = more binding, comparable within an allelic series); with HOXA2 [7] it was 10.4 upbm affinity estimate (log intensity, higher = more binding, comparable within an allelic series). The binding signal with HOXA2 [8] is 7.09 upbm affinity estimate (log intensity, higher = more binding, comparable within an allelic series).
Take CCTATAAG: the binding signal was 9.17 upbm affinity estimate (log intensity, higher = more binding, comparable within an allelic series) with HOXB9 [1] and 9.71 upbm affinity estimate (log intensity, higher = more binding, comparable within an allelic series) in the test with HOXB9 [2].
With ATAAATTG, the binding signal with HOXB9 [1] was 9.96 upbm affinity estimate (log intensity, higher = more binding, comparable within an allelic series); with HOXB6, 10 upbm affinity estimate (log intensity, higher = more binding, comparable within an allelic series); with ALX3 it was 8.68 upbm affinity estimate (log intensity, higher = more binding, comparable within an allelic series).
Regarding CGTGGCTC, the binding signal is 8.5 upbm affinity estimate (log intensity, higher = more binding, comparable within an allelic series) with HOXB9 [1]; 8.18 upbm affinity estimate (log intensity, higher = more binding, comparable within an allelic series) with HOXB9 [2]; 8.26 upbm affinity estimate (log intensity, higher = more binding, comparable within an allelic series) with HOXB9 [3].
Consider CGGGCAAC, for which the binding signal with HOXB9 [1] is 8.62 upbm affinity estimate (log intensity, higher = more binding, comparable within an allelic series); in the test with HOXB9 [2], 8.62 upbm affinity estimate (log intensity, higher = more binding, comparable within an allelic series); with PITX2, 7.85 upbm affinity estimate (log intensity, higher = more binding, comparable within an allelic series); with HOXB9 [3], 8.68 upbm affinity estimate (log intensity, higher = more binding, comparable within an allelic series).
For CCGCAGCC, the binding signal with HOXB9 [1] was 8.52 upbm affinity estimate (log intensity, higher = more binding, comparable within an allelic series); in the test with HOXB9 [2] it was 8.38 upbm affinity estimate (log intensity, higher = more binding, comparable within an allelic series); with MSX2 [9] it was 9.47 upbm affinity estimate (log intensity, higher = more binding, comparable within an allelic series); with HOXD13 [4], 9.38 upbm affinity estimate (log intensity, higher = more binding, comparable within an allelic series); in the test with HOXD13 [10], 9.33 upbm affinity estimate (log intensity, higher = more binding, comparable within an allelic series); with MSX2 [11], 9.43 upbm affinity estimate (log intensity, higher = more binding, comparable within an allelic series). The binding signal in the test with PROP1 [12] is 6.67 upbm affinity estimate (log intensity, higher = more binding, comparable within an allelic series); in the test with PROP1 [13], 6.75 upbm affinity estimate (log intensity, higher = more binding, comparable within an allelic series); with HOXD13 [14], 9.43 upbm affinity estimate (log intensity, higher = more binding, comparable within an allelic series); with HOXB9 [3], 8.47 upbm affinity estimate (log intensity, higher = more binding, comparable within an allelic series); with PROP1 [15], 6.52 upbm affinity estimate (log intensity, higher = more binding, comparable within an allelic series); in the test with MSX2 [16], 9.45 upbm affinity estimate (log intensity, higher = more binding, comparable within an allelic series).
Consider CCCGCAAG, for which the binding signal with HOXB9 [1] is 8.42 upbm affinity estimate (log intensity, higher = more binding, comparable within an allelic series); with HOXB9 [2] it was 8.44 upbm affinity estimate (log intensity, higher = more binding, comparable within an allelic series); in the test with PITX2, 7.91 upbm affinity estimate (log intensity, higher = more binding, comparable within an allelic series); in the test with HOXB9 [3], 8.51 upbm affinity estimate (log intensity, higher = more binding, comparable within an allelic series).
AGGAACCC: the binding signal in the test with HOXB9 [1] was 8.41 upbm affinity estimate (log intensity, higher = more binding, comparable within an allelic series); in the test with HOXB9 [2] it was 8.22 upbm affinity estimate (log intensity, higher = more binding, comparable within an allelic series); with HOXB9 [3], 8.24 upbm affinity estimate (log intensity, higher = more binding, comparable within an allelic series).
Regarding CGCGCCCC, the binding signal in the test with HOXB9 [1] is 8.45 upbm affinity estimate (log intensity, higher = more binding, comparable within an allelic series); in the test with HOXA2 [5], 7.42 upbm affinity estimate (log intensity, higher = more binding, comparable within an allelic series); with HOXB9 [2] it was 8.02 upbm affinity estimate (log intensity, higher = more binding, comparable within an allelic series); with HOXA2 [6] it was 10.1 upbm affinity estimate (log intensity, higher = more binding, comparable within an allelic series); with VAX1 [17] it was 7.05 upbm affinity estimate (log intensity, higher = more binding, comparable within an allelic series); with HOXB9 [3], 8.34 upbm affinity estimate (log intensity, higher = more binding, comparable within an allelic series). Also, the binding signal with VAX1 [18] is 6.95 upbm affinity estimate (log intensity, higher = more binding, comparable within an allelic series); with HOXA2 [7], 10.2 upbm affinity estimate (log intensity, higher = more binding, comparable within an allelic series); in the test with HOXA2 [8] it was 7.21 upbm affinity estimate (log intensity, higher = more binding, comparable within an allelic series); with VAX1 [19] it was 7.04 upbm affinity estimate (log intensity, higher = more binding, comparable within an allelic series).
Consider CCGTGAGG, for which the binding signal in the test with HOXB9 [1] is 8.4 upbm affinity estimate (log intensity, higher = more binding, comparable within an allelic series); with HOXB9 [2], 8.23 upbm affinity estimate (log intensity, higher = more binding, comparable within an allelic series); in the test with MSX2 [9], 9.41 upbm affinity estimate (log intensity, higher = more binding, comparable within an allelic series); with MSX2 [11], 9.11 upbm affinity estimate (log intensity, higher = more binding, comparable within an allelic series); in the test with HOXB9 [3], 8.2 upbm affinity estimate (log intensity, higher = more binding, comparable within an allelic series); with MSX2 [16] it was 9.23 upbm affinity estimate (log intensity, higher = more binding, comparable within an allelic series).
For CGCCCAGA, the binding signal with HOXB9 [1] was 8.62 upbm affinity estimate (log intensity, higher = more binding, comparable within an allelic series); in the test with HOXB9 [2], 8.59 upbm affinity estimate (log intensity, higher = more binding, comparable within an allelic series); with VAX1 [17], 7.13 upbm affinity estimate (log intensity, higher = more binding, comparable within an allelic series); with HOXB9 [3] it was 8.62 upbm affinity estimate (log intensity, higher = more binding, comparable within an allelic series); in the test with VAX1 [18], 7.22 upbm affinity estimate (log intensity, higher = more binding, comparable within an allelic series); in the test with VAX1 [19], 7.49 upbm affinity estimate (log intensity, higher = more binding, comparable within an allelic series).
For the sequence CCTGCGGC, the binding signal was 8.26 upbm affinity estimate (log intensity, higher = more binding, comparable within an allelic series) with HOXB9 [1]; 8.14 upbm affinity estimate (log intensity, higher = more binding, comparable within an allelic series) with HOXB9 [2]; 8.19 upbm affinity estimate (log intensity, higher = more binding, comparable within an allelic series) with HOXB9 [3].
On to CAATCAAC, for which the binding signal in the test with HOXB9 [1] was 9.17 upbm affinity estimate (log intensity, higher = more binding, comparable within an allelic series); with HOXB9 [2], 9.95 upbm affinity estimate (log intensity, higher = more binding, comparable within an allelic series); in the test with HOXB9 [3], 9.93 upbm affinity estimate (log intensity, higher = more binding, comparable within an allelic series).
Take CGTAGGCC: the binding signal is 8.47 upbm affinity estimate (log intensity, higher = more binding, comparable within an allelic series) in the test with HOXB9 [1]; 8.61 upbm affinity estimate (log intensity, higher = more binding, comparable within an allelic series) with HOXB9 [2]; 8.63 upbm affinity estimate (log intensity, higher = more binding, comparable within an allelic series) with HOXB9 [3].
As to CCTAGCCG, the binding signal is 8.53 upbm affinity estimate (log intensity, higher = more binding, comparable within an allelic series) with HOXB9 [1]; 8.64 upbm affinity estimate (log intensity, higher = more binding, comparable within an allelic series) in the test with HOXB9 [2]; 6.49 upbm affinity estimate (log intensity, higher = more binding, comparable within an allelic series) in the test with ALX1 [20]; 6.54 upbm affinity estimate (log intensity, higher = more binding, comparable within an allelic series) in the test with ALX1 [21]; 8.65 upbm affinity estimate (log intensity, higher = more binding, comparable within an allelic series) in the test with HOXB9 [3]; 6.41 upbm affinity estimate (log intensity, higher = more binding, comparable within an allelic series) in the test with ALX1 [22].
CTCGACCA: the binding signal with HOXB9 [1] was 8.44 upbm affinity estimate (log intensity, higher = more binding, comparable within an allelic series); in the test with HOXB9 [2], 8.28 upbm affinity estimate (log intensity, higher = more binding, comparable within an allelic series); with ALX1 [20], 6.22 upbm affinity estimate (log intensity, higher = more binding, comparable within an allelic series); with ALX1 [21], 6.21 upbm affinity estimate (log intensity, higher = more binding, comparable within an allelic series); with HOXB9 [3] it was 8.38 upbm affinity estimate (log intensity, higher = more binding, comparable within an allelic series); with ALX1 [22], 6.22 upbm affinity estimate (log intensity, higher = more binding, comparable within an allelic series).
For the sequence CTCAGGCC, the binding signal is 8.41 upbm affinity estimate (log intensity, higher = more binding, comparable within an allelic series) with HOXB9 [1]; 7.06 upbm affinity estimate (log intensity, higher = more binding, comparable within an allelic series) with HOXA2 [5]; 8.36 upbm affinity estimate (log intensity, higher = more binding, comparable within an allelic series) with HOXB9 [2]; 10.3 upbm affinity estimate (log intensity, higher = more binding, comparable within an allelic series) with HOXA2 [6]; 8.4 upbm affinity estimate (log intensity, higher = more binding, comparable within an allelic series) with HOXB9 [3]; 10.4 upbm affinity estimate (log intensity, higher = more binding, comparable within an allelic series) in the test with HOXA2 [7]. In addition, in the test with HOXA2 [8], the binding signal was 7.06 upbm affinity estimate (log intensity, higher = more binding, comparable within an allelic series).
